Data on 1 compound can be found in ChEMBL document CHEMBL2218924, “A broad activity screen in support of a chemogenomic map for kinase signalling research and drug discovery” (Biochem J, 2013).

Assay [1] has as its target Tyrosine-protein kinase SYK (Homo sapiens) (UniProt P43405). The following applies: at 10 µM.
For assay [2], the target named is T1, Mitogen-activated protein kinase kinase kinase 7 (Homo sapiens) (UniProt O43318).
T1 sequence (whole entry): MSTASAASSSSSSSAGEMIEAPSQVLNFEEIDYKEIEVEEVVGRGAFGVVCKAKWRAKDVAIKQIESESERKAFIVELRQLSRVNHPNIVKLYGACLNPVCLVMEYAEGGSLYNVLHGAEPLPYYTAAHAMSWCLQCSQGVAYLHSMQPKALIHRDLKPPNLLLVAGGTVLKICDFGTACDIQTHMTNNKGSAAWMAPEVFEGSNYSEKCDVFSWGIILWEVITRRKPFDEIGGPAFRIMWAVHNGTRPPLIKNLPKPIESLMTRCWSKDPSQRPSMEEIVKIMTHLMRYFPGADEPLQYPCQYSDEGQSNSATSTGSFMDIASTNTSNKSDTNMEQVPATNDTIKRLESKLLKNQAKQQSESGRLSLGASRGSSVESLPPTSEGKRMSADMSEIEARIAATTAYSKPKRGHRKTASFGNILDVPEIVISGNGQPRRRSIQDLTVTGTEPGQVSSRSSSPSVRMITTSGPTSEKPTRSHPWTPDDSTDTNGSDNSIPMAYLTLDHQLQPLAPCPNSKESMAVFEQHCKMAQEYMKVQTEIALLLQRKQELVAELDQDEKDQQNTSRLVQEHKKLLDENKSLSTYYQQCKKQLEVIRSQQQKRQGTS
The settings on record: at 1 µM.

Assay [3] deals with T1, Mitogen-activated protein kinase kinase kinase 7 (Homo sapiens). The following applies: at 10 µM.
Assay [4] concerns the target T2, Serine/threonine-protein kinase TAO1 (Homo sapiens) (UniProt Q7L7X3).
T2 sequence (whole entry): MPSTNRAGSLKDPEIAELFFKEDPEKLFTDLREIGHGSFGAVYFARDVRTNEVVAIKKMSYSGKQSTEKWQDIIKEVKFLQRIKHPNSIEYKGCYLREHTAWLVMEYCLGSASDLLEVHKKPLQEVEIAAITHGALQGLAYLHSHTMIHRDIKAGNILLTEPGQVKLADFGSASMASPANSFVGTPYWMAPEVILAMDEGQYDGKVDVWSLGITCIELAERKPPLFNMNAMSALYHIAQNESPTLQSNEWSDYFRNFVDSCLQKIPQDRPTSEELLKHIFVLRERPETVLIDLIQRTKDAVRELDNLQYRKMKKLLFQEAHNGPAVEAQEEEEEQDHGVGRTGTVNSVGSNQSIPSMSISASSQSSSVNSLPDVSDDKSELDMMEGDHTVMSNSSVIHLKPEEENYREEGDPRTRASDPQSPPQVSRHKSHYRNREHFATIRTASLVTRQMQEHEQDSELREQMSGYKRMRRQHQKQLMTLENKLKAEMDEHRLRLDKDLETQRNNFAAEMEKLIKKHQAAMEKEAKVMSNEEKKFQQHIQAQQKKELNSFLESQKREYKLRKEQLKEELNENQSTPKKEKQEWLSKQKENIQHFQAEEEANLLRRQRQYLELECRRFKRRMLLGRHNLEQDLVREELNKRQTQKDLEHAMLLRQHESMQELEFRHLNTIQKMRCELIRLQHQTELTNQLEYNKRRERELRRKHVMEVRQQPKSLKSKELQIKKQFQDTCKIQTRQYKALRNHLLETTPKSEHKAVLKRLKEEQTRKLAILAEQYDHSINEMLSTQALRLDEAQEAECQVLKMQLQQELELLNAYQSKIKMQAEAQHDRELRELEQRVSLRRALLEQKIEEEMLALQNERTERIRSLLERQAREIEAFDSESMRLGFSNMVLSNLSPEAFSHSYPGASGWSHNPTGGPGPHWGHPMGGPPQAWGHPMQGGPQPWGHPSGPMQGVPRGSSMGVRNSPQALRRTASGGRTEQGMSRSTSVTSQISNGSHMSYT
The settings on record: at 1 µM.

In assay [5] the target is T2, Serine/threonine-protein kinase TAO1 (Homo sapiens). The following applies: at 10 µM.
Assay [6] concerns the target T3, Serine/threonine-protein kinase TAO2 (Homo sapiens) (UniProt Q9UL54).
T3 sequence (whole entry): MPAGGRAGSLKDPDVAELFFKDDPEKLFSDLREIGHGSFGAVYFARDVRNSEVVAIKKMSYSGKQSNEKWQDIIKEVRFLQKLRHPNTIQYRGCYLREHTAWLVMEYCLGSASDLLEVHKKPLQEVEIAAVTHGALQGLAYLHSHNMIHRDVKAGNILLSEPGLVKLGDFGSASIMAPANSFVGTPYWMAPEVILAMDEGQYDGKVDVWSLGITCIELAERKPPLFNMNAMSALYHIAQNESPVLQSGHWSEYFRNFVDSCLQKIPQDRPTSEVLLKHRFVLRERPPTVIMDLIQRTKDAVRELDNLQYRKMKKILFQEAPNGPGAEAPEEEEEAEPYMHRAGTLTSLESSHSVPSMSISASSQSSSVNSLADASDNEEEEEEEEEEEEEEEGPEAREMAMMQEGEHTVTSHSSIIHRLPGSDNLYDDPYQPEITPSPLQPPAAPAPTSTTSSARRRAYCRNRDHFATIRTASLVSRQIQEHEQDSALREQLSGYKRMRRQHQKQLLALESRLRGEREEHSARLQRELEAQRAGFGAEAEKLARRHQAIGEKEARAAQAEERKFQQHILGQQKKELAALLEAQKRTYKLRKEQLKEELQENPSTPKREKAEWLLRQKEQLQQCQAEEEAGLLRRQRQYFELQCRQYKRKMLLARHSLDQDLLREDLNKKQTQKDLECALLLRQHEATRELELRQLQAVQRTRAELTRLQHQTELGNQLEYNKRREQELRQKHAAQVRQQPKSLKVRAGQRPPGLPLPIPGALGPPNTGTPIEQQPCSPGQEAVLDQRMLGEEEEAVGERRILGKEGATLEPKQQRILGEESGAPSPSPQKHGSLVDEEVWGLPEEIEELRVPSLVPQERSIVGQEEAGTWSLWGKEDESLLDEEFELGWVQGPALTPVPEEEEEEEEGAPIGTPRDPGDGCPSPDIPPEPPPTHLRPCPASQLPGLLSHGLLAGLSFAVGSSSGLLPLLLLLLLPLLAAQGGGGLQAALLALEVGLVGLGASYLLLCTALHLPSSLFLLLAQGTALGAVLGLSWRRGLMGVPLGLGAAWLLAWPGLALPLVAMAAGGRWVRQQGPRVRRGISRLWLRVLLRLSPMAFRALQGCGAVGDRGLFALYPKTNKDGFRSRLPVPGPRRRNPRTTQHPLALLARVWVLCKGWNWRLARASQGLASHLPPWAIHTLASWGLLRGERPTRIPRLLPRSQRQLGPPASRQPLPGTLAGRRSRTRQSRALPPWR
The settings on record: at 1 µM.

Assay [7] has as its target T3, Serine/threonine-protein kinase TAO2 (Homo sapiens). The following applies: at 10 µM.
The target in assay [8] is T4, Serine/threonine-protein kinase TAO3 (Homo sapiens) (UniProt Q9H2K8).
T4 sequence (whole entry): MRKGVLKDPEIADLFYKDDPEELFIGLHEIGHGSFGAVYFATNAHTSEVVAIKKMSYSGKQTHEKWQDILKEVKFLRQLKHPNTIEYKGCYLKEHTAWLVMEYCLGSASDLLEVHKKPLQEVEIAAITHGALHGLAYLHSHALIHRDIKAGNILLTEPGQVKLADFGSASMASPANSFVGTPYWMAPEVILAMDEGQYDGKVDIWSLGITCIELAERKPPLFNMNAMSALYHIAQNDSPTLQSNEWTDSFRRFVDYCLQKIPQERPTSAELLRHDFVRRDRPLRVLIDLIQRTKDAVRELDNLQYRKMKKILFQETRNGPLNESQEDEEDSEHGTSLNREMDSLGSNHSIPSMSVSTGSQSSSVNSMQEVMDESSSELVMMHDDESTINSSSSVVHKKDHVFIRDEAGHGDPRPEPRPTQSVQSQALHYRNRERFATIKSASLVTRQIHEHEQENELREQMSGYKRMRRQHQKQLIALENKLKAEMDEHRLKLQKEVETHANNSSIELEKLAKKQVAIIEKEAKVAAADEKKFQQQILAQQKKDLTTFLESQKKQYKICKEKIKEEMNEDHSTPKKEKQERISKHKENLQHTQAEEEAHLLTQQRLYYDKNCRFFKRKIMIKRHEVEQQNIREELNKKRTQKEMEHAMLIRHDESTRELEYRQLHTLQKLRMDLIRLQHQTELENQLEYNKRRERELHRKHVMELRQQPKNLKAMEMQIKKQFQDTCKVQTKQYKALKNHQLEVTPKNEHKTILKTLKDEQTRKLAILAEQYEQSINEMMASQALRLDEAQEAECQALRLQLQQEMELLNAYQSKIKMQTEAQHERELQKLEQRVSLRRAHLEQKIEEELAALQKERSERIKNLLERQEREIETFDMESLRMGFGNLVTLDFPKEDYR
The settings on record: at 1 µM.

The target in assay [9] is T4, Serine/threonine-protein kinase TAO3 (Homo sapiens). The following applies: at 10 µM.
Assay [10] concerns the target T5, Serine/threonine-protein kinase TBK1 (Homo sapiens) (UniProt Q9UHD2).
T5 sequence (whole entry): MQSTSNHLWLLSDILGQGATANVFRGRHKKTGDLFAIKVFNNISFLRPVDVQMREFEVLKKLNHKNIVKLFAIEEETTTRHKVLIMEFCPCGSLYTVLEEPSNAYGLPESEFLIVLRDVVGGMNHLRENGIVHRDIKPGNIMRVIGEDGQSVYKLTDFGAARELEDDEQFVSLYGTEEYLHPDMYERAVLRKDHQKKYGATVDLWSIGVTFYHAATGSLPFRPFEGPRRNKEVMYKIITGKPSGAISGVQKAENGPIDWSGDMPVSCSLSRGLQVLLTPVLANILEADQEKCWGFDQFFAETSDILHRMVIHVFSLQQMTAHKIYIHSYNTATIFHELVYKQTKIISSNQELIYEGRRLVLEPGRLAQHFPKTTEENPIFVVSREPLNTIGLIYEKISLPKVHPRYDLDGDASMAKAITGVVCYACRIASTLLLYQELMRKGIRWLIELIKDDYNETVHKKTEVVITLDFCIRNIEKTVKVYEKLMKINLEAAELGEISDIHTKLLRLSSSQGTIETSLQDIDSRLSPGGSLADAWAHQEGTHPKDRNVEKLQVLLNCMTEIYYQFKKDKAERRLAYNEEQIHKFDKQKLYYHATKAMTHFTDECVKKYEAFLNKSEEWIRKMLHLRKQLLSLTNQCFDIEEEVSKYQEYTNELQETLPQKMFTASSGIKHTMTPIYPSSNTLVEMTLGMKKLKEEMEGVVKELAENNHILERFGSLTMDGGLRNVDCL
The settings on record: at 1 µM.

SMILES strings stand for the structures.

Consider `Cc1nc(-c2ccccc2)c(-c2ccncc2)o1`, for which the residual activity stood at 116% in assay [1]; 103% in assay [2]; 97% in assay [3]; 103% in assay [4]; 79% in assay [5]; 120% in [6]. Besides, the residual activity in assay [7] worked out at 108%; in [8], 107%; in assay [9], 101%; in assay [10], 102%.
